An excerpt weighted towards active compounds, which were near 4.1% of everything screened.
DAX1 inh-1 – DAX1 (NR0B1) inhibitors on StAR promoter, primary screen, cell-based, luminescence, SF-1 (NR5A1), full-length DAX-1 | AID 652010, 2013 | inhibition, % at 6.8 µM | HEK293T StAR-luciferase reporter, SF-1/DAX-1 repression relief | 1.1% of 370,000 active;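 active = inhibition above the mean over all tested compounds plus 3 SD, cut at about 3.6% in these data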;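 note: higher inhibition means more luminescence from relief of DAX-1 repression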
DAX1 inh-2 – DAX1 (NR0B1) inhibitors, primary screen, cell-based, HEK293, Gal4-DAX1, luciferase luminescence | HEK293 Gal4-DAX1 luciferase reporter | Nuclear receptor subfamily 0 group B member 1 (Homo sapiens), P51843 | inhibition, % at 6.75 µM | 0.99% of 340,000 active | AID 504766, 2011;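 active = inhibition above the mean over all tested compounds plus 3 SD, cut at about 4.2% in these data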;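 note: inhibition shows as a rise in luminescence from relieved DAX1 repression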
Target sequence (P51843 207-470 limits assumed): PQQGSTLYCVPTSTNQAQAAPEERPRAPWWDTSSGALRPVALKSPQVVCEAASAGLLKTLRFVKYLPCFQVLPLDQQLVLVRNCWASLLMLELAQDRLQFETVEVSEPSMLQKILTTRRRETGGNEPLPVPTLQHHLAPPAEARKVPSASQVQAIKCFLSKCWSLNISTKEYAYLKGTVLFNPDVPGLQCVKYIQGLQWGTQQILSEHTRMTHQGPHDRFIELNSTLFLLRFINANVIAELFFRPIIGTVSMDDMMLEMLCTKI
hgDAF-12 ag – H. glycines DAF-12 receptor agonists, primary screen, cell-based, luminescence, HEK293, GAL4 fusion, UAS-luciferase. Nuclear hormone receptor DAF-12 (Heterodera glycines), GAL4 fusion. HEK293 GAL4-hgDAF12 UAS-luciferase reporter, agonist luminescence; normalized to butyrate control. activation, % at 6.8 µM. 1.8% of 370,000 active;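 active = activation above a cutoff set at the mean of all screened compounds plus 3 SD, cut at about 10% in these data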
ssDAF-12 act – S. stercoralis DAF-12 nuclear receptor activators, primary screen, cell-based, luminescence, HEK293, GRIP1 co-expression, lit1-tk-luc | 1% of 370,000 active | HEK293 ssDAF-12/GRIP1 lit1-tk-luc reporter; % of 3 µM dafachronic acid response | activation, % at 6.8 µM;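 active = activation above the mean over all tested compounds plus 3 SD, cut at about 0.9% in these data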
hcDAF12 agonist – H. contortus DAF-12 nuclear receptor activators, primary screen, cell-based, luminescence, HEK293, lit1-tk-luc reporter. activation, % at 6.8 µM. 1.4% of 370,000 active. HEK293 hcDAF-12 lit1-tk-luc reporter; 0% DMSO, 100% Δ7-dafachronic acid;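 active = activation above the mean of all tested compounds plus 3 SD, cut at about 5.5% in these data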
Hits are given with their value; . = inactive; / = not tested or not shown.

SMILES	DAX1 inh-1	DAX1 inh-2	hgDAF-12 ag	ssDAF-12 act	hcDAF12 agonist
Cc1ccc(-c2nc3ccccc3s2)cc1NC(=O)c1cc(-n2cnnc2)ccc1Cl	.	.	10	.	.
NS(=O)(=O)c1ccc(NC(=O)COC(=O)/C=C/c2ccc([N+](=O)[O-])cc2)cc1	.	.	.	3.0	.
O=C(Nc1cccc(F)c1)OCCN1CCCC12CCC(c1ccccc1)CC2 (centres undefined)	/	/	.	.	.
CCCCCCSc1nsc(NC(=O)CC(C)C)n1	.	.	.	.	.
COC(=O)C[C@H]1CC[C@@H]2[C@@H](COc3ccc(NC(=O)Nc4cccc(C)c4)cc3C(=O)N2C)O1	.	/	.	.	.
C[C@H]1CCC/C=C/[C@@H]2C[C@H](O)C[C@H]2[C@H](O)[C@H](S(=O)c2ccc(O)cc2)CC(=O)O1 (some centres undefined)	6.3	.	.	.	.
COc1ccc(-c2nc(-c3cccnc3)no2)cc1	.	.	11	1.3	.
Cc1ccc2c(c1)c1c3n2CCN(CCC#N)C3CCC1 (centres undefined)	.	4.5	.	.	.
Cc1ccc(-c2cc3nc(-c4ccccc4)cc(N)n3n2)cc1	.	.	.	.	.
O=C(NC(CC(=O)N1CCN(c2ccccc2)CC1)c1ccccc1)c1ccccc1 (centres undefined)	.	.	.	.	.
O=C(N/N=C/c1ccc(O)c(O)c1)N/N=C/c1ccc(O)c(O)c1	.	.	.	.	7.3
COCCNc1cnn(-c2ccccc2)c(=O)c1Cl	.	4.9	.	.	.
Cc1cc(C)n(CCNC(=O)[C@@H](Cc2ccccc2)NC(=O)[C@H]2O[C@@H](n3ccc(=O)[nH]c3=O)[C@H](O)[C@@H]2O)n1	.	/	.	.	.
Cc1cc(OCc2nc(-c3cccs3)no2)cc(C)c1Cl	.	.	.	.	.
C=CCN1C(=O)[C@@H](CC(=O)N2CCOCC2)[C@]2(C(=O)OC)CCCCC=C12	.	/	.	.	.
CCOC(=O)N1CCN(C(=O)C[C@H]2C[C@@]3(C(=O)OCC)CCCC4=C3N(CCC4)C2=O)CC1	.	/	.	.	.
CC1(C)Oc2ccc(C(=O)NCCCN3CCCC3)cc2NC1=O	.	/	.	.	.
COc1ccc(OC)c(/C=N/N=C(\N)c2nonc2N)c1	.	.	.	.	.
COC(=O)C1=C(C)N(Cc2ccccc2C(F)(F)F)C(=NCc2ccc(OC)cc2)NC1CCc1ccccc1 (centres undefined)	.	/	.	.	.
CC(C)(C)n1nnnc1C1c2ccccc2C(=O)N1CCc1c[nH]c2ccccc12 (centres undefined)	4.2	/	.	.	.
CC(C)c1ccc(NC(=O)CCNC(=O)N2CC(=O)Nc3ccccc32)cc1	3.9	.	.	.	.
CC(C)(C)c1ccc(-c2cc(NC(=O)Cc3c[nH]c4ccccc34)ccc2Nc2cccnc2)cc1	.	/	.	1.7	.
Cc1nc(Cc2nnc(SC(C)C(=O)Nc3ccccc3)o2)cs1 (centres undefined)	.	.	.	.	.
O=C(CSc1nc2scc(-c3ccccc3)c2c(=O)[nH]1)N1CCCCC1	.	5.6	.	.	.
O=S1(=O)c2ccc(N3CCCC3)cc2Oc2ccccc2CN1Cc1cn(Cc2ccccc2C(F)(F)F)nn1	.	/	.	.	.
SMILES	DAX1 inh-1	DAX1 inh-2	hgDAF-12 ag	ssDAF-12 act	hcDAF12 agonist
COc1ccc2c(c1)C1(Nc3ccccc3-c3nc4ccccc4n31)C(=O)N2 (centres undefined)	.	.	.	.	.
COc1cccc(-c2nc(-c3ccc(C(=O)O)cc3)no2)c1	.	.	.	1.0	.
Cc1ccc(CCNC(=O)Cc2ccc(NC3=NC4CS(=O)(=O)CC4S3)cc2)cc1 (centres undefined)	.	.	.	.	.
Brc1ccc2nc(-c3ccco3)c(CC3CCCCC3)n2c1	.	/	.	1.3	.
CCC(=O)Nc1ccc(/C(C)=N/NC(=O)c2c(Br)c(C)nn2C)cc1	.	.	.	.	.
Cc1ncc2c(c1OC(=O)c1ccccc1)COC(C)(C)OC2	.	5.1	.	.	.
COc1ccccc1NC(=O)Nn1cnnc1	.	.	.	.	.
CN(C)/C=N/c1ncc(C(=O)c2ccc(-c3ccccc3)cc2)s1	.	.	11.6	.	.
Cn1c(O)c(C2=c3ccccc3=NC2=O)[nH]c1=S	.	.	.	1.2	.
O=C(COC(=O)c1cc(Cl)nc(Cl)c1)NCCc1ccc(F)cc1	.	.	.	1.6	.
Cc1cc(C(=O)Nc2cc(C(C)(C)C)on2)c(C)o1	.	6.3	.	.	.
O=C(OCc1ccccc1)[C@H](Cc1ccccc1)NC(=O)[C@@H]1CC=C[C@@H]2CCN(Cc3ccccc3)C(=O)[C@@H]21	/	/	.	.	.
O=c1[nH][nH]cc1C=NCc1cccc(C(F)(F)F)c1	.	.	.	.	.
Cc1cc(C(=O)CSc2nnnn2C)c(C)n1Cc1ccco1	.	.	12	.	.
Cc1occc1C(=O)NNC(=S)Nc1ccccc1	.	.	12	.	.
CCCCCCOc1ccc(/C(N)=N/O)cc1	.	.	11	.	.
CCOc1ccc(/C=C/C2=NNC(=O)CC2)cc1	.	.	11	.	.
COc1ccc(N2CCN(C(=O)COC(=O)CCc3ccccc3OC)CC2)cc1	.	.	.	.	.
O=C(COc1ccccc1Cl)Nc1ccc(S(=O)(=O)N2CCOCC2)cc1	.	.	.	.	.
Clc1ccc(C=Cc2ccccn2)cc1	.	.	13.0	.	.
COc1ccc(S(=O)(=O)Nc2ccc3c(c2)C(=O)N([C@H](C)CO)C[C@H](C)[C@@H](CN(C)C(=O)Nc2ccc(C(F)(F)F)cc2)OCCCC[C@H](C)O3)cc1	.	.	.	.	.
N#CCCCc1cn(-c2cccc(-c3noc4c3C(=O)N(CC(=O)N3CCOCC3)CC4)c2)nn1	.	/	.	.	.
S=c1[nH]nc(-c2cc(-c3ccccc3)n[nH]2)n1/N=C/c1ccccc1	.	7.3	.	.	.
O=C(NCCNc1ccc([N+](=O)[O-])cc1)c1ccco1	.	4.5	.	.	.
Cc1ccc(-c2nc3cc(C)c(Br)c(C)n3c2Cc2ccccc2)cc1	.	/	.	.	5.6
SMILES	DAX1 inh-1	DAX1 inh-2	hgDAF-12 ag	ssDAF-12 act	hcDAF12 agonist
Cc1ccc(Nc2nc(N)c([N+](=O)[O-])c(NCCO)n2)cc1C	.	4.4	.	.	.
O=C(NNC1CCN(Cc2ccccc2)CC1)c1ccccc1	.	.	11	.	.
Nc1ccc(C2=Nc3cccc4cccc(c34)N2)cc1	.	.	.	.	.
Cc1ccc(S(=O)(=O)N(C)C[C@H]2OCc3cn(nn3)CCCC(=O)N([C@H](C)CO)C[C@@H]2C)cc1	.	.	.	.	.
O=C(c1ccc(CS(=O)(=O)c2ccccc2)o1)N1CCOCC1	.	5.6	.	.	.
CCN(CC)CCNC(=O)c1ccc(NC(=O)c2cccc(S(=O)(=O)N3CCc4ccccc43)c2)cc1	3.9	.	.	.	.

Screening results from PubChem.
